Laboratory results published in PubChem BioAssay AID2763 (National Center for Advancing Translational Sciences (NCATS), 2010).
Records with an inconclusive call do not appear. Entries that show only a call come without a potency. Activity calls are given as the source filed them. The call rests on the fitted dose curve; in most records, active means well fitted inhibition curve with a large enough effect; inconclusive means small, poorly fitted or top-dose-only effect, or effect the other way; inactive means no such curve, though single readings can be large or run the other way.

Test: Concentration response confirmation VP16 counterscreen for inhibitors of ROR gamma transcriptional activity; further: nearly all actives have a fitted effect of over 70% in size
Conditions: Drosophila S2 Gal4-VP16 UAS-luciferase, luminescence, 20 h; series mostly up to 46.1 µM
How it was run: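 Drosophila Schneider cells stably carrying Gal4-VP16 under metallothionein promoter plus UAS-Photinus luciferase. Compound preincubated 1 hr, then 700 uM copper sulfate induction for 20 hr at ambient temperature; luminescence read.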
Potency means the concentration at half of the fitted maximal effect.

SMILES | Potency
Cc1ccc(C(=O)O/N=C/c2ccc(N(C)C)cc2)cc1 | inactive
COc1cc(OC)c(C2=NOC(C(=O)NCc3cccnc3)C2)cc1Cl (centres undefined) | inactive
c1ccc(-c2ncc3c(ccc4ccccc43)n2)cc1 | 8.88 µM (active)
CCOC(=O)c1ccc2nc(Nc3nc4ccc(F)cc4s3)sc2c1 | 25 µM (active)
Cc1c(OC(C)C(=O)NCc2cccnc2)ccc2c3c(c(=O)oc12)CCCC3 (centres undefined) | inactive
COc1cccc(Cn2c(NCc3ccco3)nc3c2c(=O)n(C)c(=O)n3C)c1 | 2.81 µM (active)
O=C1c2ccccc2C(=O)c2c1ccc1c(=O)n(C3CCCCC3)[nH]c21 | inactive
Cc1ccc2nc(-c3ccc(NC(=O)COC(=O)c4ccc(=O)[nH]c4)cc3)sc2c1 | 12.5 µM (active)
Cc1c(CCC(=O)N[C@@H](CC(C)C)C(=O)O)c(=O)oc2cc3oc4c(c3cc12)CCCC4 | 4.99 µM (active)
Cc1cc(C)c(S(=O)(=O)NCCn2ccc3ccccc32)c(C)c1 | inactive
O=C(CCCOc1ccccc1)Nc1nc2ccccc2[nH]1 | inactive
O=C(CSc1nc2ccc(NC(=O)CSc3nnnn3Cc3ccccc3)cc2s1)Nc1ccccc1 | inactive
C=CCn1c(SCC(=O)c2ccc(OC)cc2)nnc1-c1cc2cccc(OC)c2o1 | inactive
Cc1ccc(S(=O)(=O)NCc2ccncc2)cc1 | 12.5 µM (active)
Cc1nn(-c2ccccc2)c(C)c1C(=O)Nc1nnc(-c2ccco2)o1 | 1.25 µM (active)
Cc1ccc(-c2noc(CCC(=O)N(C)c3ccccc3C)n2)cc1 | inactive
CC(=O)c1cnc2nc(C(F)(F)F)nn2c1C | inactive

SMILES | Potency
CCOC(=O)c1oc2cccc(OCC(O)CNC(C)C)c2c1C (centres undefined) | inactive
c1csc(CCNc2ncnc3sc4c(c23)CCC4)c1 | 25 µM (active)
O=[N+]([O-])c1cc2c(cc1/C=N/Nc1nc(Nc3ccccc3)nc(N3CCCCC3)n1)OCO2 | inactive
Cc1ccc(OCCn2cc(C(=S)N3CCCC3)c3ccccc32)cc1C | 25 µM (active)
Cc1sc2ncnc(Sc3nnc4sc5ccccc5n34)c2c1C | inactive
CC(C)(C)S(=O)(=O)c1cnc2c(-c3ccc(Cl)cc3)cnn2c1N | 6.28 µM (active)
COc1ccc2nc(N3C(=O)CNC3=S)sc2c1 | 8.88 µM (active)
COC(=O)c1ccc(OCC(=O)c2ccc(O)cc2O)cc1 | 1.58 µM (active)
CCN(C1CCCCC1)S(=O)(=O)c1ccc(S(=O)(=O)NCc2ccncc2)cc1 | 28.1 µM (active)
O=C1CC(c2ccc(F)cc2)CC(O)=C1C1NCCc2ccccc21 (centres undefined) | inactive
COC(=O)c1ccc2nc(Nc3nc4ccc(F)cc4s3)sc2c1 | 5.6 µM (active)
Cc1cccc(NC(=O)c2cc3ccccc3o2)c1 | 25 µM (active)
Cc1ccc(-n2[nH]c3c4c(ccc3c2=O)C(=O)c2ccccc2C4=O)cc1 | inactive
c1ccc(Cn2c(-c3ccccc3)c[n+]3c2SCCC3)cc1 | inactive
Cc1ccc(C)c(-n2[nH]c3c4c(ccc3c2=O)C(=O)c2ccccc2C4=O)c1 | inactive
COc1cc(CNS(=O)(=O)c2ccc3c(c2)CC(C)N3C(=O)C2CCC2)cc(OC)c1OC (centres undefined) | 9.96 µM (active)
O=C(CCCN1C(=O)/C(=C/c2ccccc2Cl)SC1=S)Nc1cccnc1 | 14.1 µM (active)
